# The supplement of paper PMC10849652
# The full data set covers some 8,800 targets. This sample favours those with a hit. About 0.5% of all pairs of compound and target were hits. Unmarked numbers belong to inactive results.
# How the values were obtained:
# Assay in all cases: log2 fold change, soluble protein after heating vs DMSO (PISA); higher = thermal stabilisation; K562 lysate, 10 uM; active = over 0.2 and 3.5 SD of the protein, either way, in both replicates (recomputed)
# vemurafenib = compound: CCCS(=O)(=O)Nc1ccc(F)c(C(=O)c2c[nH]c3ncc(-c4ccc(Cl)cc4)cc23)c1F [vemurafenib]
# Outline: (§1)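 Quantification was by TMTpro 16plex LC-MS/MS with equalised channel sums, applied to the supernatant after 21,000xg for 90 min. Samples were crude K562 extract at 1 mg/mL protein in PBS pH 7.4 with 1 mM MgCl2, treated with 10 μM compound for 30 min, heated for 3 min across 48°C-58°C, pooled and brought to 0.5% NP-40 at 4°C. Values are log-two fold changes in thermal stability relative to solvent controls, from duplicates.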
# [1] = compound: CCCS(=O)(=O)Nc1ccc(F)c(C(=O)c2c[nH]c3ncc(Cl)cc23)c1F
# Outline: as §1
# barasertib = compound: CCN(CCCOc1ccc2c(Nc3cc(CC(=O)Nc4cccc(F)c4)[nH]n3)ncnc2c1)CCOP(=O)(O)O [barasertib]
# Outline: as §1
# [2] = compound: CC[C@@H]1C(=O)N(C)c2cnc(Nc3ccc(C(=O)NC4CCN(C)CC4)cc3OC)nc2N1C1CCCC1
# Outline: as §1
# volasertib = compound: CC[C@@H]1C(=O)N(C)c2cnc(Nc3ccc(C(=O)N[C@H]4CC[C@H](N5CCN(CC6CC6)CC5)CC4)cc3OC)nc2N1C(C)C [volasertib]
# Outline: as §1
# [3] = compound: CCn1c(C(=O)N(C2CC2)C2CC2)cc2c3c(ncn3C)c(Nc3cc(C)n(C)n3)nc21
# Outline: as §1
# [4] = compound: CCn1cc(-c2ccnc3[nH]c(-c4cccc(CN(C)C)c4)cc23)c(-c2ccc(NC(=O)N(C)C)cc2)n1
# Outline: as §1
# [5] = compound: CN1CCC(CNc2ccc3ncc(-c4cccc(OC(F)(F)F)c4)n3n2)CC1
# Outline: as §1
# saracatinib = compound: CN1CCN(CCOc2cc(OC3CCOCC3)c3c(Nc4c(Cl)ccc5c4OCO5)ncnc3c2)CC1 [saracatinib]
# Outline: as §1
# sotrastaurin = compound: CN1CCN(c2nc(C3=C(c4c[nH]c5ccccc45)C(=O)NC3=O)c3ccccc3n2)CC1 [sotrastaurin]
# Outline: as §1
# alvocidib = compound: CN1CC[C@H](c2c(O)cc(O)c3c(=O)cc(-c4ccccc4Cl)oc23)[C@H](O)C1 [alvocidib]
# Outline: as §1
# Tubastatin A = compound: CN1CCc2c(c3ccccc3n2Cc2ccc(C(=O)NO)cc2)C1 [Tubastatin A]
# Outline: as §1
# [6] = compound: CNC(=O)C1=CC=CC=C1NC2=NC(=NC=C2Cl)NC3=C(C=C(C=C3)N4CCOCC4)OC
# Outline: as §1
# defactinib = compound: CNC(=O)c1ccc(Nc2ncc(C(F)(F)F)c(NCc3nccnc3N(C)S(C)(=O)=O)n2)cc1 [defactinib]
# Outline: as §1
# [7] = compound: CNc1nc(-c2ccc3c(N)n[nH]c3c2)cc(N2C[C@@H](C(=O)NC3CCCCC3)CC[C@H]2C)n1
# Outline: as §1
# encorafenib = compound: COC(=O)N[C@@H](C)CNc1nccc(-c2cn(C(C)C)nc2-c2cc(Cl)cc(NS(C)(=O)=O)c2F)n1 [encorafenib]
# Outline: as §1
# [8] = compound: COC(=O)[C@H](CCSC)NC(=O)C1=C(C=C(C=C1)NC[C@H](CS)N)C2=CC=CC=C2
# Outline: as §1
# alisertib = compound: COc1cc(Nc2ncc3c(n2)-c2ccc(Cl)cc2C(c2c(F)cccc2OC)=NC3)ccc1C(=O)O [alisertib]
# Outline: as §1
# [9] = compound: COc1cc2nc(-c3cc(F)ccc3O)nc(N[C@@H]3CNC[C@H]3C(C)(C)O)c2cc1OC
# Outline: as §1
# gefitinib = compound: COc1cc2ncnc(Nc3ccc(F)c(Cl)c3)c2cc1OCCCN1CCOCC1 [gefitinib]
# Outline: as §1
# Sequence of UniProt Q68CZ6 (Q68CZ6 whole entry, looked up): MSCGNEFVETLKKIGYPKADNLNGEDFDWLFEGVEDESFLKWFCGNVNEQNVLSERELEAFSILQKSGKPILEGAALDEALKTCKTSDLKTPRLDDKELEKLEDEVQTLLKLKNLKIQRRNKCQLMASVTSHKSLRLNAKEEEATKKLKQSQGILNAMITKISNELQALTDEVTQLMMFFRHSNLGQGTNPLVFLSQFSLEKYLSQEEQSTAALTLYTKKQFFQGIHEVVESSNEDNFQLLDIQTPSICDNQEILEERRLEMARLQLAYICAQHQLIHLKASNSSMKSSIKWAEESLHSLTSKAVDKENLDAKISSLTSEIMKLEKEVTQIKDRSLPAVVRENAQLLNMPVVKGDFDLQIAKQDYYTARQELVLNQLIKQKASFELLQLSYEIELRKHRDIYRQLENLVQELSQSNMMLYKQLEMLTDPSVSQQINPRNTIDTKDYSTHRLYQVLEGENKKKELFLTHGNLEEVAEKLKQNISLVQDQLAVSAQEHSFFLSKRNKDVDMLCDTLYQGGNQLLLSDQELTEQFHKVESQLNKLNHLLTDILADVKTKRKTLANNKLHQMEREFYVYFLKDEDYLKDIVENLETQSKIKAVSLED
# Sequence of UniProt Q9Y5Q8 (Q9Y5Q8 whole entry, looked up): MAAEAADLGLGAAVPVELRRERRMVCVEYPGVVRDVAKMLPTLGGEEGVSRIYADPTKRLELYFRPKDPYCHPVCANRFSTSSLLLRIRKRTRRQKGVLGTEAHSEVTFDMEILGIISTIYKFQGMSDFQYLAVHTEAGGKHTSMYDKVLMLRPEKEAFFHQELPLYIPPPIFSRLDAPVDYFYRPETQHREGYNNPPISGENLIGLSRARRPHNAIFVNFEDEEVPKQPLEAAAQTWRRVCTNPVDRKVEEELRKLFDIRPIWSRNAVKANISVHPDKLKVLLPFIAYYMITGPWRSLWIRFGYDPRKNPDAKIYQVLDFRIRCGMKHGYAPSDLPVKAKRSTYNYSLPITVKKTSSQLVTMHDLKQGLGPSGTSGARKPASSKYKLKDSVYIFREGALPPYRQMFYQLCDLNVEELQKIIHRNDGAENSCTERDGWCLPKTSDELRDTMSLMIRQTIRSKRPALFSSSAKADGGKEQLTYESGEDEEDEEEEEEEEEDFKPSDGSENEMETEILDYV
# Sequence of UniProt Q9UGL1 (Q9UGL1 whole entry, looked up): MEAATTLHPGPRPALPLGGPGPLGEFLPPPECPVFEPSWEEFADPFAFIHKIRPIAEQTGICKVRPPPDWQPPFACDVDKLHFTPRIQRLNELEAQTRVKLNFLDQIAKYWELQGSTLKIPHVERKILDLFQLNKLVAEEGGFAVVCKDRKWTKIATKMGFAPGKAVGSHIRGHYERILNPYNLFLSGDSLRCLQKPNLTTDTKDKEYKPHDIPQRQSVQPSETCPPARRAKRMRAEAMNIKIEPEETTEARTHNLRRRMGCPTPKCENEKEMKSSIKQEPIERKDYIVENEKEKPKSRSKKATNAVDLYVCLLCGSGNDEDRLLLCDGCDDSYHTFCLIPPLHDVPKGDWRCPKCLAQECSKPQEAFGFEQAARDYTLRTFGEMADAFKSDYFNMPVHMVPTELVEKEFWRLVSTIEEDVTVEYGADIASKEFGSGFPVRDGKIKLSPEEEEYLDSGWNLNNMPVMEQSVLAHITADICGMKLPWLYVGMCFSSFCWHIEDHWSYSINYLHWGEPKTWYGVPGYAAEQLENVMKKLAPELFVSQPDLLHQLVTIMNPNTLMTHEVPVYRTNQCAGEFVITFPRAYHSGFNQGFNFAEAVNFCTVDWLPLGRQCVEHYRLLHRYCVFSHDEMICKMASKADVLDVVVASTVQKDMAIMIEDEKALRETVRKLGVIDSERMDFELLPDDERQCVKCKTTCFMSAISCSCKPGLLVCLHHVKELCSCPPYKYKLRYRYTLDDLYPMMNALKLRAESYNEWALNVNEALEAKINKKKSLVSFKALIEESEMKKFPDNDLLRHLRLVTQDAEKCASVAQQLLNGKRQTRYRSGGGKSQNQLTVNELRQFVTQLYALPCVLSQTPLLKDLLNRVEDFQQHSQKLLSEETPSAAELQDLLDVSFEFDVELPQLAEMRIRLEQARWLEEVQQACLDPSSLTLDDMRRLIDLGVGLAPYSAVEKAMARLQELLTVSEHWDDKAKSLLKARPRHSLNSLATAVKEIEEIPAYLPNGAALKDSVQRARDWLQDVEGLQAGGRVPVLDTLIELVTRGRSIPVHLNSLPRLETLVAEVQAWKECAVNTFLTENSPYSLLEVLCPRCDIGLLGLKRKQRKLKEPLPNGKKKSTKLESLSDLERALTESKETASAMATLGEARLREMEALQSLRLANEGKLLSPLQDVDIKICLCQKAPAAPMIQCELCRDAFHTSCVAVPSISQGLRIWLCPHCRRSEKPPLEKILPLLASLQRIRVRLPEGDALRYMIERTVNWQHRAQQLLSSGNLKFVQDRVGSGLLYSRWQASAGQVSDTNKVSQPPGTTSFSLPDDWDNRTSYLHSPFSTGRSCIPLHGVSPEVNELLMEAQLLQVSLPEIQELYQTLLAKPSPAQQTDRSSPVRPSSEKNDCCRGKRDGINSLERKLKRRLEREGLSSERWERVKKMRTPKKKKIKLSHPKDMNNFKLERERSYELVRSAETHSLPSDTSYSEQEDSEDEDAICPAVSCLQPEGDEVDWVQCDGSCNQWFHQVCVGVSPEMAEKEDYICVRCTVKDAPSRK
# Sequence of UniProt Q9H6D7 (Q9H6D7 whole entry, looked up): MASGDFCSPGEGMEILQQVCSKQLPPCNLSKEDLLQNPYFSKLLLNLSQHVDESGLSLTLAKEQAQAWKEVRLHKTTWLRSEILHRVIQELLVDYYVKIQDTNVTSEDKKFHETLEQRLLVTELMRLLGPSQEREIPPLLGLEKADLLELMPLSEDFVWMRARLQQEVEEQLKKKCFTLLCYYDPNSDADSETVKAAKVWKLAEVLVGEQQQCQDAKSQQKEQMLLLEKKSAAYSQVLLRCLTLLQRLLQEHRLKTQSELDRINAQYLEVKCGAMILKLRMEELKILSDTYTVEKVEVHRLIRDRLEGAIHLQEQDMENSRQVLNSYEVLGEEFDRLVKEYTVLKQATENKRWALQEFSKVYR
# Sequence of UniProt P62873 (P62873 whole entry, looked up): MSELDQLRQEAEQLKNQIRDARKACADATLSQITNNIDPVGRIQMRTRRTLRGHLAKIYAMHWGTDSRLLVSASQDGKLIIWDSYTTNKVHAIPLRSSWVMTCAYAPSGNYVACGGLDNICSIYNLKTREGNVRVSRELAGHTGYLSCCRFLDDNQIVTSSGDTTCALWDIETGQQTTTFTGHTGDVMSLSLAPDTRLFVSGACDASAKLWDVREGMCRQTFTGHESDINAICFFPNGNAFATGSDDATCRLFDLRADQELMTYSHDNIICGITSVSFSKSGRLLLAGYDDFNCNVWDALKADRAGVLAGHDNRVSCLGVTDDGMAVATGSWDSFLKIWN
Target,log2 fold change (vemurafenib),log2 fold change [1],log2 fold change (barasertib),log2 fold change [2],log2 fold change (volasertib),log2 fold change [3],log2 fold change [4],log2 fold change [5],log2 fold change (saracatinib),log2 fold change (sotrastaurin),log2 fold change (alvocidib),log2 fold change (Tubastatin A),log2 fold change [6],log2 fold change (defactinib),log2 fold change [7],log2 fold change (encorafenib),log2 fold change [8],log2 fold change (alisertib),log2 fold change [9],log2 fold change (gefitinib)
GTF3C5 isoform 3 (UniProt Q9Y5Q8),0.024,0.009,-0.011,0.006,-0.018,0.051,-0.025,0.017,0.031,-0.033,-0.005,-0.166,0.029,0.014,-0.012,0.01,0.153,0.004,0.001,-0.004
GNB1 (UniProt P62873),-0.048,0.124,-0.016,-0.081,0.008,-0.037,-0.072,0.05,-0.038,-0.287 (active),-0.095,0.029,-0.023,-0.028,-0.011,0.007,0.003,-0.023,-0.011,-0.128
HAUS3 (UniProt Q68CZ6),0.012,0.024,0.006,-0.029,-0.048,0.002,-0.035,-0.065,-0.016,0.01,-0.022,-0.159,0.043,-0.023,-0.021,0.026,0.065,0.014,0.003,-0.011
GSTZ1 (UniProt G3V4T6),-0.013,-0.024,0.018,-0.101,-0.02,-0.029,-0.116,0.087,-0.012,-0.018,-0.016,0.018,0.01,0.061,0.028,-0.045,0.35 (active),0.023,0.049,0.002
H4C1 (UniProt P62805),-0.013,0.087,0.079,-0.055,0.027,0.079,0.268,-0.01,-0.094,-0.059,-0.101,0.373 (active),-0.023,-0.02,0.569 (active),0.038,0.051,0.018,0.012,-0.008
KDM5B isoform 2 (UniProt Q9UGL1),0.043,0.073,0.039,0.138,0.071,-0.059,-0.107,-0.034,-0.113,-0.136,-0.048,0.021,-0.007,0.08,0.307,-0.094,0.075,–,0.014,–
HAUS4 (UniProt Q9H6D7),0.007,0.044,0.107,-0.047,-0.039,0.015,-0.045,-0.04,0.022,0.02,0.007,-0.116,0.007,0.014,-0.005,0.002,0.012,0.008,-0.017,-0.022
